Data reported in PubChem BioAssay AID1159580 (chemical genetic matrix, 2015).
Several values for one entry are separate records, joined by “and”; a condition that tells them apart may be missing. Identical values can stand only once. Screen size: about 5,500 compounds; about 2,000 (36%) were called active. Inconclusive results (about 18%) are left out. No stated cut-off is given here; in the data, active means normalized growth mostly below about 0.91 (no sharp cut-off); inconclusive means no clear call, values can overlap the other calls; inactive means mostly above about 0.92. The list shows a part of the results.

Assay: chemical genetic growth profiling, strain panel (AID 1159580);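 further: tested at 20 µM; growth read once vehicle control cultures reached saturation at 30 °C; 1 = growth at the plate median or of vehicle wells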
Details: growth OD

Measured: normalized growth

CN(C)CCCN1c2ccccc2CCc2ccc(Cl)cc21
inactive: S. cerevisiae deletion strains, locus YJR066W, strain TOR1, stronger effect = lower value 0.923 | S. cerevisiae deletion strains, locus YKL009W, strain mrt4, stronger effect = lower value 0.971 | S. cerevisiae deletion strains, locus YKL068W, stronger effect = lower value 0.991 | S. cerevisiae deletion strains, locus YKL085W, strain MDH1 (second series), stronger effect = lower value 0.994 | S. cerevisiae deletion strains, locus YKL085W, strain MDH1, stronger effect = lower value 0.994 | S. cerevisiae deletion strains, locus YKL160W, strain elf1, stronger effect = lower value 0.993 | S. cerevisiae deletion strains, locus YKL190W, strain CNB1, stronger effect = lower value 0.953 | S. cerevisiae deletion strains, locus YKR026C, strain gcn3, stronger effect = lower value 1.01 | S. cerevisiae deletion strains, locus YKR091W, strain srl3, stronger effect = lower value 1 | S. cerevisiae deletion strains, locus YLL001W, strain dnm1, stronger effect = lower value 1.01 | S. cerevisiae deletion strains, locus YLL026W, stronger effect = lower value 0.982 | S. cerevisiae deletion strains, locus YLL041C, strain sdh2, stronger effect = lower value 1 | S. cerevisiae deletion strains, locus YLR027C, strain aat2, stronger effect = lower value 0.996 | S. cerevisiae deletion strains, locus YLR058C, strain SHM2, stronger effect = lower value 0.946 | S. cerevisiae deletion strains, locus YLR102C, strain apc9, stronger effect = lower value 0.995 | S. cerevisiae deletion strains, locus YLR113W, strain HOG1, stronger effect = lower value 0.983 | S. cerevisiae deletion strains, locus YLR221C, strain rsa3, stronger effect = lower value 0.999 | S. cerevisiae deletion strains, locus YLR258W, strain gsy2, stronger effect = lower value 0.961 | S. cerevisiae deletion strains, locus YLR262C, strain YPT6 (second series), stronger effect = lower value 1.14 | S. cerevisiae deletion strains, locus YLR262C, strain YPT6, stronger effect = lower value 1.33 | S. cerevisiae deletion strains, locus YLR268W, strain sec22, stronger effect = lower value 0.961 | S. cerevisiae deletion strains, locus YLR320W, strain mms22, stronger effect = lower value 1 | S. cerevisiae deletion strains, locus YLR330W, strain CHS5, stronger effect = lower value 0.996 | S. cerevisiae deletion strains, locus YLR342W, strain FKS1, stronger effect = lower value 0.998 | S. cerevisiae deletion strains, locus YLR357W, strain rsc2, stronger effect = lower value 0.974 | S. cerevisiae deletion strains, locus YLR370C, strain arc18, stronger effect = lower value 0.993 | S. cerevisiae deletion strains, locus YLR371W, strain rom2, stronger effect = lower value 0.984 | S. cerevisiae deletion strains, locus YLR384C, strain iki3, stronger effect = lower value 1 | S. cerevisiae deletion strains, locus YML016C, strain PPZ1, stronger effect = lower value 0.978 | S. cerevisiae deletion strains, locus YML032C, strain rad52, stronger effect = lower value 0.967 | S. cerevisiae deletion strains, locus YML120C, strain ndi1, stronger effect = lower value 0.986 | S. cerevisiae deletion strains, locus YML124C, strain tub3, stronger effect = lower value 0.989 | S. cerevisiae deletion strains, locus YMR058W, strain fet3, stronger effect = lower value 0.966 | S. cerevisiae deletion strains, locus YMR078C, strain ctf18, stronger effect = lower value 0.989 | S. cerevisiae deletion strains, locus YMR125W, strain sto1, stronger effect = lower value 0.962 | S. cerevisiae deletion strains, locus YMR129W, stronger effect = lower value 1 | S. cerevisiae deletion strains, locus YMR205C, strain PFK2, stronger effect = lower value 0.979 | S. cerevisiae deletion strains, locus YMR223W, strain ubp8, stronger effect = lower value 0.934 | S. cerevisiae deletion strains, locus YMR231W, strain pep5, stronger effect = lower value 0.999 | S. cerevisiae deletion strains, locus YMR263W, strain SAP30, stronger effect = lower value 0.892 and 1.04 | S. cerevisiae deletion strains, locus YMR307W, strain GAS1, stronger effect = lower value 0.726 | S. cerevisiae deletion strains, locus YNL067W, strain RPL9B, stronger effect = lower value 0.924 | S. cerevisiae deletion strains, locus YNL071W, strain lat1, stronger effect = lower value 1.01 | S. cerevisiae deletion strains, locus YNL175C, strain NOP13, stronger effect = lower value 1.07 | S. cerevisiae deletion strains, locus YNL183C, strain NPR1, stronger effect = lower value 0.934 | S. cerevisiae deletion strains, locus YNL224C, strain SQS1, stronger effect = lower value 1.04 | S. cerevisiae deletion strains, locus YNL233W, strain BNI4, stronger effect = lower value 0.877 | S. cerevisiae deletion strains, locus YNL248C, strain rpa49, stronger effect = lower value 0.983 | S. cerevisiae deletion strains, locus YNL250W, strain rad50, stronger effect = lower value 0.996 | S. cerevisiae deletion strains, locus YNL271C, strain bni1, stronger effect = lower value 0.993 | S. cerevisiae deletion strains, locus YNL298W, strain CLA4, stronger effect = lower value 0.999 | S. cerevisiae deletion strains, locus YNL307C, strain MCK1, stronger effect = lower value 0.961 | S. cerevisiae deletion strains, locus YNL322C, strain KRE1 (second series), stronger effect = lower value 1.01 | S. cerevisiae deletion strains, locus YNL322C, strain KRE1, stronger effect = lower value 0.988 and 0.981 | S. cerevisiae deletion strains, locus YNR049C, strain mso1, stronger effect = lower value 1.01 | S. cerevisiae deletion strains, locus YNR052C, strain pop2, stronger effect = lower value 0.935 | S. cerevisiae deletion strains, locus YOL012C, strain htz1 1.42 | S. cerevisiae deletion strains, locus YOL147C, strain pex11, stronger effect = lower value 0.989 | S. cerevisiae deletion strains, locus YOR001W, strain rrp6, stronger effect = lower value 0.982 | S. cerevisiae deletion strains, locus YOR069W, strain VPS5, stronger effect = lower value 0.984 | S. cerevisiae deletion strains, locus YOR070C, strain gyp1, stronger effect = lower value 0.99 | S. cerevisiae deletion strains, locus YOR080W, strain dia2, stronger effect = lower value 1 | S. cerevisiae deletion strains, locus YOR083W, strain WHI5 (second series), stronger effect = lower value 1.1 | S. cerevisiae deletion strains, locus YOR083W, strain WHI5, stronger effect = lower value 0.985 | S. cerevisiae deletion strains, locus YOR136W, strain idh2, stronger effect = lower value 1.01 | S. cerevisiae deletion strains, locus YOR144C, strain elg1, stronger effect = lower value 0.991 | S. cerevisiae deletion strains, locus YOR184W, strain ser1, stronger effect = lower value 0.96 | S. cerevisiae deletion strains, locus YOR231W, strain MKK1, stronger effect = lower value 0.999 | S. cerevisiae deletion strains, locus YOR265W, strain rbl2, stronger effect = lower value 1 | S. cerevisiae deletion strains, locus YOR290C, strain snf2, stronger effect = lower value 0.903 | S. cerevisiae deletion strains, locus YOR316C, strain cot1, stronger effect = lower value 0.977 | S. cerevisiae deletion strains, locus YPL051W, strain arl3, stronger effect = lower value 0.989 | S. cerevisiae deletion strains, locus YPL078C, strain atp4, stronger effect = lower value 0.987 | S. cerevisiae deletion strains, locus YPL106C, strain sse1, stronger effect = lower value 1.02 | S. cerevisiae deletion strains, locus YPL240C, strain hsp82, stronger effect = lower value 0.99 | S. cerevisiae deletion strains, locus YPL241C, strain CIN2, stronger effect = lower value 0.986 and 0.999 | S. cerevisiae deletion strains, locus YPL256C, strain CLN2, stronger effect = lower value 1.02 | S. cerevisiae deletion strains, locus YPR119W, strain clb2, stronger effect = lower value 0.993 | S. cerevisiae deletion strains, locus YPR141C, strain kar3, stronger effect = lower value 0.99 | S. cerevisiae deletion strains, locus YPR167C, strain met16, stronger effect = lower value 0.986 | S. cerevisiae deletion strains, strain wtn01, stronger effect = lower value 0.928 | S. cerevisiae strains, strain wild type, stronger effect = lower value 0.902
active: S. cerevisiae deletion strains, locus YKR001C, strain vps1, stronger effect = lower value 0.644 | S. cerevisiae deletion strains, locus YLR039C, strain RIC1, stronger effect = lower value 1.35 [resistant] | S. cerevisiae deletion strains, locus YLR342W, strain FKS1 (second series), stronger effect = lower value 0.615 | S. cerevisiae deletion strains, locus YLR418C, strain cdc73, stronger effect = lower value 0.64 | S. cerevisiae deletion strains, locus YNL209W, strain ssb2, stronger effect = lower value 0.926 | S. cerevisiae deletion strains, locus YOL006C, strain TOP1, stronger effect = lower value 0.311 | S. cerevisiae deletion strains, locus YOR061W, strain CKA2, stronger effect = lower value 0.847 | S. cerevisiae deletion strains, locus YOR106W, strain vam3, stronger effect = lower value 0.846 | S. cerevisiae deletion strains, locus YOR270C, strain vph1, stronger effect = lower value 0.567 | S. cerevisiae deletion strains, locus YPR163C, strain tif3, stronger effect = lower value 0.728
